# Data from ChEMBL document CHEMBL3988442, “University of Dundee, Small-Polar-MMV Screening Library” (2021).
# About 13,000 (27%) of roughly 48,000 compounds showed an effect of 50% or more. The list shows a part of the results.
# Test system: Wolbachia pipientis
# Test: Anti-Wolbachia Cell-Based Screen
# Type: functional
# Set-up: scale not given: in the data most compounds retested in dose-response had high values
# Settings: 5 µM
row,SMILES,Percent Effect
1,COc1cccc2cc(CNC(=O)N3CCCC(O)C3)oc12 (configuration not stated),-11.96%
2,Cc1cc(CC(=O)N(CC2CN(C)CCO2)c2nccs2)no1 (configuration not stated),-0.7073%
3,CSc1ccc(C(=O)C2CCCN(C(=O)CCn3cnnn3)C2)cc1 (configuration not stated),95.72%
4,CC(C)C(=O)N1CCCC(Cc2cccnc2)C1 (configuration not stated),104.6%
5,COC(=O)C1CCCN1C(=O)c1ccc(-n2nc(C)cc2C)cc1 (configuration not stated),-11.77%
6,COc1cc(C(C)=O)ccc1OCC(=O)N(Cc1ccsc1)C1CC1,-7.993%
7,Cc1cccc2[nH]c(C3CCN(C(=O)c4cnc(O)cc4O)CC3)nc12,-25%
8,Cc1nccn1C1CCCN(C(=O)c2ccc3c(c2)nc(C)n3C)C1 (configuration not stated),109.3%
9,O=C(C1CCCO1)N1CCC2(CC1)COCCN(Cc1cccnc1)C2.O=C(O)C(F)(F)F.O=C(O)C(F)(F)F (configuration not stated),128.2%
10,CCN(CC)CC[C@H]1CN(C(=O)C(C)(C)C)CC[C@H]1CC(=O)O,-8.739%
11,CC(CNC(=O)C1(c2ccc(F)cc2)CC1)CN1CCCC1=O (configuration not stated),-3.318%
12,CCn1c(N)nc2cc(C(=O)NCCc3ccccc3C)cnc21,-8.06%
13,Cc1nccc(-c2cccc(NCC(=O)N3CCNC3=O)c2)n1,6.599%
14,CN1CCN(C2CCN(CCOc3ccc(C#N)cc3)CC2)C1=O,102.1%
15,Cc1ccc(CNc2n[nH]c(C)n2)cc1,101.1%
16,Cc1nnc(CCNC2CCN(c3ncnc4c(C)csc34)CC2)s1,-2.082%
17,CCN1CCN(C(=O)c2csnn2)c2ccccc21,3.89%
18,CC(=O)N1CCC(N2CC[C@H](c3nc4cc(F)ccc4o3)C2)CC1,-6.986%
19,COCCN1CCC2(CCCN(C(=O)c3cncn3C)C2)CC1.O=C(O)C(F)(F)F,-17.89%
20,CC(=O)N1CCCC(c2cccc(-n3ccnc3)n2)C1 (configuration not stated),108.7%
21,CCn1cc2c(n1)CN(S(=O)(=O)c1cn(C)cn1)CC2COC.O=C(O)C(F)(F)F (configuration not stated),-7.552%

row,SMILES,Percent Effect
1,CN(CCN1CCOCC1)C(=O)C1(c2ccc(F)cc2F)CCC1,9.471%
2,CC(=O)N(Cc1ncc(C(C)C)o1)C1CCN(Cc2nccn2C)C1 (configuration not stated),-4.268%
3,CC(C)c1noc(C(C)N2CCN(Cc3cccc(C#N)c3)CC2)n1 (configuration not stated),10.45%
4,c1ccc(OCCCNCCn2cccn2)cc1,7.776%
5,Cc1n[nH]c(C)c1CC(=O)N1CCC2(CC1)CN(C)CCN2C,-2.947%
6,CC(=O)N1CCC(N2CCOC(CC3CCCCC3)C2)CC1 (configuration not stated),-12.42%
7,Cc1ccc(C(=O)Nc2ccc(N3CCCC3)cn2)cc1C,-19.47%
8,CNC(=O)CCc1cc(C)nc(C2CCN(C3CCCCC3)CC2)c1,132.7%
9,c1ccc(-c2nc(CN3CCOC(Cn4cccn4)C3)cs2)cc1 (configuration not stated),-16.04%
10,NC(=O)c1ccc(N2CCCCC2)c(NC(=O)c2ccc(F)cc2Cl)c1,-3.289%
11,O=C(Nc1ccccn1)C1CCN(Cc2cccc3c2OCCO3)CC1,88.18%
12,CN(Cc1ccco1)Cc1ccccc1CNC(=O)c1ccc[nH]1,22.22%
13,COc1ccc(C)c2c1N(C(=O)c1cnc3onc(C)c3c1)CCC2,2.409%
14,N#CCCNC(=O)CSc1cc(F)ccc1F,8.044%
15,Cc1cc(C(=O)N(C)Cc2nc(-c3ccccn3)no2)c(C)o1,-5.968%
16,Cc1cccc(C(=O)N2CC(C(=O)NCC3CC3)C3(CCOCC3)C2)n1.O=C(O)C(F)(F)F (configuration not stated),-7.832%
17,CN(Cc1ccco1)C[C@H]1OC[C@@H]2CCN(Cc3nccs3)C[C@@H]21,-15.41%
18,Cn1nccc1-c1ncc2c(c1C(=O)O)CCN(Cc1ccccc1)C2.O=C(O)C(F)(F)F.O=C(O)C(F)(F)F.O=C(O)C(F)(F)F,-10.76%
19,Cc1cccc(-n2cc(CNc3ncnc4c3CCNCC4)cn2)c1,94.66%
20,Cc1nnc(NCC(c2ccco2)N2CCCCC2)c(C#N)c1C (configuration not stated),-2.88%
21,COc1ccc(C2CC(=O)NCc3nc(N(C)C)sc32)c(O)c1 (configuration not stated),-25.68%

row,SMILES,Percent Effect
1,CC(C)c1cc(C(F)(F)F)n2nc(CCC(=O)O)nc2n1,-4.305%
2,COCc1ncc(CN2CCC(Oc3ccccc3OC)CC2)cn1,3.684%
3,COc1ccccc1C(=O)Nc1c(F)c(C(=O)NCCC(C)C)nn1C,138.9%
4,COCc1nn(C)c2c1CN(C(=O)c1ccno1)CC2,7.505%
5,CCN1CC2(CC1=O)CN(C(C)=O)CCN(S(=O)(=O)CC)C2 (configuration not stated),-5.362%
6,CS(=O)(=O)N1CCC(c2cnc(-c3cn[nH]c3)cn2)CC1,122.9581%
7,CN(Cc1ccc(Cl)s1)C(=O)Nc1ccc(N(C)C)nc1,10.16%
8,COCCC(=O)N1CCC2(CN(Cc3cccc(Cl)c3)C2)C1,20.7%
9,COC(=O)c1ccccc1NC(=O)c1c(C)cn(C)c1CC(=O)O,101.4%
10,O=C(NCCOc1ncc(Cl)cc1Cl)c1cccnc1,0.5232%
11,CC(=O)N1CC[C@H]2NC(=O)N(Cc3ccccc3)C(=O)[C@H]21,6.922%
12,Cc1cc(CN2CCC(CNC(=O)Cc3ccc(F)cc3)C2)[nH]n1 (configuration not stated),4.609%
13,CNC(=O)C1CCN(C(=O)NCc2ccc(-c3ccn[nH]3)cc2)CC1,139.8%
14,Nc1nc(CCCNC(=O)C2CCCN(Cc3ccco3)C2)cs1 (configuration not stated),11.5%
15,CN(C)CC(=O)N1C[C@@H](Oc2ccccn2)[C@H]2OCCC[C@H]21,-36.21%
16,Cc1nn(C)cc1-c1cncn1CCc1ccc2c(c1)OCCO2.Cl,107.7%
17,Cc1ccc(NS(=O)(=O)c2c[nH]c3ncccc23)nc1,17.74%
18,Cc1nnc(NCc2ccc(SC(F)F)cc2)o1,-21.33%
19,Cc1cnn(C2CCCN(C(=O)c3cc(C4CC4)on3)C2)c1 (configuration not stated),8.361%
20,CCCC(C)CN1CCC(n2cc(CCCO)nn2)CC1 (configuration not stated),-3.716%
